Consider 92 compounds from PubChem BioAssay AID2221 (Broad Institute, 2009).

Molecules are shown by their SMILES. Screen size: about 290,000 compounds; about 2,200 (0.76%) were called active. No stated cut-off is given here; in the data, active means inhibition above about 30%; inconclusive means no clear call, values can overlap the other calls; inactive means below that. This excerpt belongs to a sample that is enriched for actives.

The target of this test is Protein RecA (Mycobacterium tuberculosis (strain ATCC 25618 / H37Rv)) (UniProt P9WHJ3). The test is described as follows: Mtb RecA intein splicing inhibitors, primary screen, biochemical, fluorescence, HTS (AID 2221).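 Further: 0% = vehicle wells and 100% = reference inhibitor control wells.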 Conditions: cell-free RecA intein splicing, hits give high values, concentration not given here.
Sequence of Protein RecA (Mycobacterium tuberculosis (strain ATCC 25618 / H37Rv)) (P9WHJ3 whole entry, looked up): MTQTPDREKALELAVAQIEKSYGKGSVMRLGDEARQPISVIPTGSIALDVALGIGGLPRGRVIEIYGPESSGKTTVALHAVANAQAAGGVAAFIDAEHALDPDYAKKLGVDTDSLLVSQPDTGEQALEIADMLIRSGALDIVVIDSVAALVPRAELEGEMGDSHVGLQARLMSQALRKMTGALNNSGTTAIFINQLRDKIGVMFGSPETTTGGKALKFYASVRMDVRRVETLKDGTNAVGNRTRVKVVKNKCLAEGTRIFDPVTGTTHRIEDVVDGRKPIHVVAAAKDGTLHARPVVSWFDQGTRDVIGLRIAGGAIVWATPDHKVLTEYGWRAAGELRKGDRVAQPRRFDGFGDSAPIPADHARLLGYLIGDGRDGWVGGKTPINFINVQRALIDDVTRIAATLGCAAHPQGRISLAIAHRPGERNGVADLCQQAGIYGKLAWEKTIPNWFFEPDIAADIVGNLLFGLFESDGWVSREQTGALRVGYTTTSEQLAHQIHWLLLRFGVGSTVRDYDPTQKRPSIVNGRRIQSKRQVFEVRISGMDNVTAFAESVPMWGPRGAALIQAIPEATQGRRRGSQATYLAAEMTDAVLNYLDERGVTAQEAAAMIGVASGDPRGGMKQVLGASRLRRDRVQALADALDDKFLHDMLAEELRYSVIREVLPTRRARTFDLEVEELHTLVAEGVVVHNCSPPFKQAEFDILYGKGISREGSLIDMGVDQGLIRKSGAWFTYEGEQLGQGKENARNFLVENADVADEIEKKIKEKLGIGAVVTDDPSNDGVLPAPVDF
For the compound `O=C(Nc1ccccc1Cl)Nc1cccc2cccnc12`, the inhibition (in general, the relative decrease from the control value, in per cent) is 6.8% (inactive). In the case of `N#Cc1c(N2CCCCC2)nc(N)c2c(N)nc(SCC(=O)O)cc12` it was 61.1% (active); in that of `O=C(c1cccnc1)N1CCN(S(=O)(=O)c2cccs2)CC1`, -1.81% (inactive); in that of `O=C1C(=O)N(CC2COc3ccccc3O2)c2ccccc21` (configuration not stated), 6.05% (inactive). In the case of `CC1(C)CC(=O)C(N=Nc2ccc(S(=O)(=O)N3CCCCCC3)cc2)=C(O)C1` it was -0.925% (inactive). For the compound `O=C(CCCN1C(=O)/C(=C/c2ccccc2)SC1=S)Nc1ccc(O)cc1`, the inhibition was 45.1% (active).

As to `CCOC(=O)c1sc(NC(=O)CCN2CCOCC2)c(C(=O)OCC)c1C`, the inhibition was 2.17% (inactive). In the case of `Cc1ccc(CNC(=O)CCN2C(=O)[C@@H]3Cc4ccccc4CN3C2=O)cc1` it was 58% (active); in that of `COc1ccc(C2C(C#N)=C(N)Oc3cc(N)ccc32)cc1OC` (configuration not stated), -13.5% (inactive). In the case of `CC(NC(=O)c1ccco1)c1ccc2c(c1)OCO2` (configuration not stated) it was -3.46% (inactive). For `Cc1nn(-c2ccccc2)c2c1C(c1ccc(F)cc1)C(C#N)=C(N)O2` (configuration not stated), the inhibition is 43.3% (active).

Consider `CCCC(O)(CCC)C(=O)NN(C(=O)CCl)c1cccc(C)c1`, for which the inhibition is 18.1% (inactive). In the case of `O=[N+]([O-])c1ccc(N2CCN(c3ccc(F)cc3)CC2)cn1` it was 0.617% (inactive). In the case of `COc1ccc(-n2nnnc2CNC(=O)c2ccc3ccccc3c2)cc1` it was -1.28% (inactive); in that of `C#CCN1C(=O)C(O)(CC(=O)c2cc(OC)ccc2OC)c2ccccc21` (configuration not stated), 2.4% (inactive); in that of `COC(=O)C1=C(C)OC(N)=C(C#N)C1c1cc(OC)ccc1OC` (configuration not stated), -1.82% (inactive).

In the case of `CC(=O)N1CC(=O)N(CC(=O)Nc2ccc(Br)cc2)C1=S`, the inhibition is -3.4% (inactive).

With `O=C(CN(C(=O)c1csnn1)c1cccc(Cl)c1)NC1CCCC1`, the inhibition was -3.49% (inactive). In the case of `CCOc1ccccc1Nc1ccc2nonc2c1[N+](=O)[O-]` it was 2.95% (inactive); in that of `COc1ccc(N2CCN(C(C)=C3C(=O)c4ccccc4C3=O)CC2)cc1`, -1.11% (inactive); in that of `CCOC(=O)N1CCC(c2cc(=O)n(-c3ccccc3)[nH]2)CC1`, 95.5% (active). In the case of `O=S(=O)(c1cnccc1N1CCN(/N=C/c2ccc(Br)cc2)CC1)N1CCCCC1` it was -5.35% (inactive). Turning to `CCN(CC)CCNC(=O)c1sc2ncn(CC(=O)Nc3ccc(C)c(Cl)c3)c(=O)c2c1C`, the inhibition was -0.641% (inactive). In the case of `NC(=O)C1CCN(C(=O)c2ccc(-c3ccccc3)cc2)CC1` it was -3.02% (inactive); in that of `CSCC[C@H](NC(=O)N1CCn2c1nc1ccccc12)C(=O)NC1CCCCC1`, 0.784% (inactive); in that of `CCN(CC)CC(=O)Nc1sc2c(c1C(=O)c1ccccc1C)CCC2`, 11.9% (inactive).

`COc1ccc(C(=O)NC2CC(C)(C)Cc3c2cnn3-c2ccccc2C)o1` (configuration not stated): the inhibition is 3.96% (inactive).

For `COC(=O)c1nc(NC(=O)c2ccc(F)cc2)n[nH]1`, the inhibition was 22.9% (inactive). For the compound `CCCc1[nH]nc2c1C(c1ccc(OC)c(Cn3nc(C)c(Br)c3C)c1)C(C#N)=C(N)O2` (configuration not stated), the inhibition was 16.3% (inactive). In the case of `CCC(C)NC(=O)CCCc1ccccc1` (configuration not stated) it was -3.16% (inactive).

Take `Cc1cccc(OC(C)C(=O)N2CCc3ccccc3C2)c1` (configuration not stated): the inhibition is 0.662% (inactive).

Regarding `O=C(N/N=C/c1c(Cl)[nH]c2ccccc12)c1sc2ccccc2c1Cl`, the inhibition was 3.69% (inactive). In the case of `Cc1ccc(S(=O)(=O)N(Cc2cccc([N+](=O)[O-])c2)C(=O)N2CCN(C)CC2)cc1` it was 1.46% (inactive); in that of `Cc1oc2c(c1C(=O)N1CCOCC1)C(=O)c1ccccc1C2=O`, 86% (active); in that of `Cc1cccc(CS(=O)(=O)c2ncc(Cl)c(C(=O)Nc3ccc(F)cc3)n2)c1`, 31.6% (active). In the case of `COCc1[nH]nc2c1C(C1C=CCCC1)C(C#N)=C(N)O2` (configuration not stated) it was -0.266% (inactive); in that of `C=CCOc1c(Br)cc(/C=N\n2nnnc2N)cc1OC`, 1.44% (inactive); in that of `CN(C)c1ccc(/C=C2\NC(=S)N(Cc3ccccc3)C2=O)cc1`, -1.92% (inactive).

Regarding `NCCCC[C@@H]1NC(=O)[C@H](CCC(=O)O)NC(=O)c2cc([N+](=O)[O-])cc(I)c2NCC[C@@H](C(N)=O)NC1=O`, the inhibition is 0.579% (inactive). In the case of `CCOC(=O)c1c(NC(=O)CCl)sc(C(=O)N(CC)CC)c1C` it was 46.7% (active). In the case of `O=C(NCCCn1ccnc1)c1cc(Br)c(Br)s1` it was -6.96% (inactive); in that of `COc1ccc(-c2nnc(SCc3cccnc3)o2)cc1`, -3.4% (inactive). In the case of `COc1cc(CC(=O)N/N=C/c2ccccc2)c([N+](=O)[O-])cc1OC` it was -1.27% (inactive); in that of `Cn1c(=O)c2c(-c3cccc(Br)c3)c(C#N)c(N)nc2n(C)c1=O`, -11.9% (inactive); in that of `Cc1cccc(NC(=O)c2nc(S(=O)(=O)Cc3ccccc3)ncc2Cl)c1`, 78% (active).

For `COc1ccc(NC(=O)/C(Cl)=C(/Cl)S(=O)Cc2ccc(C)cc2)cn1` (configuration not stated), the inhibition was 89% (active).

Consider `CC(C)C(C)NC(=O)COc1nc2ccccc2nc1N(C)C1CCCCC1` (configuration not stated), for which the inhibition is -2.05% (inactive). In the case of `C=CS(=O)c1sc(Cl)c(N2CCOCC2)c1[N+](=O)[O-]` (configuration not stated), the inhibition is 33.8% (active). For `CCCc1nc2c([nH]1)C(c1cccnc1)C(C#N)=C(N)O2` (configuration not stated), the inhibition is -1.72% (inactive). In the case of `COc1ccc(-c2ccc(CCC(=O)O)n2NC(=O)c2ccc(C(C)(C)C)cc2)cc1` it was 3.63% (inactive); in that of `O=C(c1nnc(-c2ccc(Cl)cc2)o1)C1CCCC1`, -10.3% (inactive). In the case of `Cc1ccc(C(=O)COC(=O)CCN2C(=O)C3C4CC(C(Br)C4Br)C3C2=O)cc1` (configuration not stated) it was 1.16% (inactive). Turning to `C[C@H](NC(=O)C1CCN(S(=O)(=O)c2ccccc2)CC1)C(=O)NCc1ccccc1`, the inhibition was 1.64% (inactive). In the case of `Cc1ccc([N+](=O)[O-])c(OCCCNCC(C)O)c1` (configuration not stated) it was -0.0235% (inactive); in that of `CC(=O)c1cccc(NC(=O)C2COc3ccccc3O2)c1` (configuration not stated), 0.944% (inactive). In the case of `CCOC(=O)c1cc(NC(=O)c2ccc(Cl)cc2)c(=O)oc1-c1ccccc1` it was -0.694% (inactive); in that of `COc1ccc(-c2cc(C(F)(F)F)nc(NCc3cccnc3)n2)cc1`, -1.1% (inactive); in that of `O=C(CSC1=NCCS1)Nc1nc(-c2ccccc2)cs1`, 37.4% (active). In the case of `COC(=O)c1ccc(-n2cnc3ccccc32)nc1` it was -0.81% (inactive); in that of `COc1cccc(CCNC(=O)c2cccc(NC(=O)C3=C(C)OCCS3)c2)c1`, -0.654% (inactive).

On to `Cc1nn(C(C)(C)C)c(OC(=O)CC(C)C)c1S(=O)(=O)c1ccccc1`, for which the inhibition was 8.28% (inactive). In the case of `CCOCC(=O)NCc1ccc2c(c1)cc(C)n2C` it was 30.1% (active); in that of `CC(C)(C)C(=O)N1CCC[C@@]1(CO)C(=O)O`, -0.553% (inactive); in that of `CC(=O)c1sc(NC(=O)C2=NN(c3ccccc3)C(=O)CC2)nc1C`, -1.59% (inactive). In the case of `C[C@H](C(=O)CC(=O)OC(C)(C)C)[C@H](O)c1ccc(C(F)(F)F)cc1` it was 0.927% (inactive).

With `Cc1ccc(-c2noc(C3CCCN(C(=O)c4cccc(Cl)c4)C3)n2)o1` (configuration not stated), the inhibition was 1.61% (inactive). As for `Nc1nc(-c2ccccc2)cc(-c2ccccc2)n1`, the inhibition is 6.87% (inactive). In the case of `COc1ccc(-c2nnc(SCC(=O)Nc3cccnc3Cl)n2C)cc1` it was -0.381% (inactive); in that of `CCOc1ccc(NC(=O)C2CCN(C(=O)N3CCOc4ccccc43)CC2)cc1`, 2.39% (inactive). Turning to `CCN1CCN(C(c2cccnc2)c2cc(Cl)c3cccnc3c2O)CC1` (configuration not stated), the inhibition was 70% (active). In the case of `CC(C)[C@H](NC(=O)OCc1ccccc1)C(=O)OCc1ccccc1` it was 7.54% (inactive). In the case of `CCOc1c(OC)cc(C2C(C#N)=C(N)Oc3n[nH]c(-c4ccncc4)c32)cc1OC` (configuration not stated) it was 23.1% (inactive); in that of `CC(=O)C1C(c2cccc(Oc3ccccc3)c2)NC(=O)NC1(O)C(F)(F)F` (configuration not stated), -2.89% (inactive). In the case of `Cc1ccsc1/C=N/Nc1ccc(Cl)nn1` it was 0.218% (inactive). As to `CC(C)(C)C1CCC(C(=O)NCC(c2cccs2)N2CCOCC2)CC1` (configuration not stated), the inhibition is 4.62% (inactive).

As for `CCOC(=O)c1ccc(NC(=O)c2cc(=O)[nH]c3ccccc23)cc1`, the inhibition was -5.09% (inactive). In the case of `O=C(CCc1nnc(CCCCc2ccccc2)o1)NC(c1cccnc1)C(F)(F)F` (configuration not stated) it was -3.54% (inactive); in that of `CCOC(=O)/C(=N\Nc1ccccc1[N+](=O)[O-])c1csc(Nc2ccccc2)n1`, -3.85% (inactive). In the case of `CC(=O)c1c(N2CCN(c3ccc(F)cc3)CC2)nc(=S)n(-c2ccccc2)c1C` it was -0.168% (inactive); in that of `O=C(CCN1C(=O)/C(=C/c2cccs2)SC1=S)NNC(=O)c1cccc(O)c1`, -2.74% (inactive). As to `CCOC(=O)N1CCC(NC(=O)COc2cc(=O)n(C)c3ccccc23)CC1`, the inhibition is -3.15% (inactive). In the case of `Cc1ccc(C(=O)N/N=C\c2cc(Br)c(Br)o2)cn1` it was 32% (active); in that of `Cc1ccc(S(=O)(=O)NC2(C(F)(F)F)NC(=O)N(CCc3ccccc3)C2=O)cc1` (configuration not stated), -2.6% (inactive); in that of `CCOC(=O)c1c(C)[nH]c(C)c1S(=O)(=O)N(C)CC(=O)Nc1ccccc1C`, -2.47% (inactive). In the case of `Cc1cc(C)cc(NC(=O)C2CCN(c3nc(C)cc(C)n3)CC2)c1` it was -1.54% (inactive); in that of `CCOc1c(Br)cc(/C=C2\C(=O)N(CCC#N)N=C2C)cc1OC`, 89.5% (active); in that of `O=C(N/N=C/c1ccc2c(c1)OCO2)C(=O)N1CCCC1`, -2.18% (inactive). In the case of `O=C(CSc1nc(Nc2ccccc2)nc(N2CCOCC2)n1)Nc1cc(Cl)ccc1O` it was 2.06% (inactive); in that of `COc1ccc2c(c1O)-c1cccc3c1[C@@H](C2)N(C)CC3`, -6.28% (inactive); in that of `CCCc1[nH]nc2c1C(c1ccc(Br)s1)C(C#N)=C(N)O2` (configuration not stated), 56% (active). Turning to `Cc1ccc(N(Cc2cc(=O)[nH]c3ccccc23)C(=O)CCl)cc1`, the inhibition was 69.5% (active). In the case of `CCCCN1C(=O)/C(=C(/C#N)C(N)=O)c2ccccc21`, the inhibition was 1.79% (inactive).
